Assay outcomes as filed in PubChem.
Sampled rows, rich in hits. Any-hit rate of the full collection: about 3.2%.
A549 viability = counter-screen for Nrf2 inhibitors: cytotoxicity in A549 cells | Potency, µM (highest dose often 46 µM), for inactives: at the top dose activity change, negative = cytotoxicity, most hits filed as inhibitors | A549 ARE-Fluc cells, CellTiter-Fluor viability, 18-24 h | AID 504648 | 0.16% of 390,000 active; note: potency is the fitted concentration of half-maximal effect; % is set by controls: 0 for no effect and ±100 for the full control effect
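Cytotoxicity counterscreen: CellTiter-Fluor fluorescence was measured in A549 ARE_Fluc cells after 18-24 h of compound exposure in a concentration series. The subsequent BugLite luminescent read reports ARE-luciferase activity.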
IL2 activator = activates IL-2 in a cell-based reporter assay; 0.065% of 360,000 active; activation, % (series mostly up to about 46 µM); IL-2 activation reporter assay, cell-based qHTS; stimulated with anti-CD3/CD4/CD28 beads; in transgenic mouse T cells; in the data active = activation above about 50%; inconclusive = mostly about 30% to 49%; note: 0% is about no effect
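Unstimulated transgenic mouse T cells, 750 per well, received compound and, after 60 minutes, anti-CD3/anti-CD4 bead plus anti-CD28 stimulation. EGFP and DsRed were quantified after 18 hours.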
Nrf2 inh = Nrf2 pathway inhibition; A549 ARE-Fluc reporter, luciferase luminescence, 18-24 h; 2.1% of 360,000 active; Potency, µM (top dose mostly 46 µM), for the others: at the top dose activity change, negative = inhibition, actives largely listed as inhibitors; note: potency is the fitted concentration of half-maximal effect; % is set by controls: 0 for no effect and ±100 for the full control effect; nearly all actives have a fitted effect of over 60% in size
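A549 ARE_Fluc cells (5000/well, 5% FBS OPTI-MEM) pre-incubated 2 h, then treated with compounds 18-24 h at 37C/5% CO2 in concentration-response. CellTiter-Fluor viability read first; BugLite luciferase luminescence after 15 min at room temperature gives Nrf2 activity.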
BRCA1 expr up = BRCA1 expression activation; MCF7-BRCA1-FFLuc reporter, luminescence, 48 h; response scale: scaled: vehicle 0%, 10 µM genistein 100%; Potency, µM (top dose mostly 46.1 µM), without a hit: at the highest dose activation, usual class: activators; 1.1% of 380,000 active; note: potency is the fitted concentration of half-maximal effect; nearly all actives have a fitted effect of over 80% in size
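Quantitative HTS in MCF7 cells stably reporting BRCA1 expression via firefly luciferase. Compound treatment lasts 48 h at 37 °C in phenol-red free MEM. Activation is expressed relative to genistein at 10 microM and DMSO.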
p53 reactivation = re-activators of mutant p53 | H1299 p53-A138V BP100-luciferase reporter, luminescence, 24 h | Potency, µM (doses to about 92.2 µM), for the others: at the top dose activity change, positive = activation, most hits filed as activators | 0.063% of 320,000 active | AID 504706; note: potency is the fitted concentration of half-maximal effect; % of control where 0% means no effect; nearly all actives have a fitted effect of over 45% in size
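p53-null H1299 cells stably carrying temperature-sensitive p53-A138V and a BP100-luciferase reporter were pinned with compounds (4-point, 1:5 series) and held 24 hrs at 37 deg C. Luminescence was read 10 min after detection reagent.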
Nrf2 activator = Nrf2 pathway activation; Potency, µM (top dose mostly 46.1 µM), for the others: at the highest dose activation, actives largely listed as activators; 0.31% of 410,000 active; AREc32 ARE-luciferase reporter (MCF7-derived line), luminescence, 24 h; note: potency is the fitted concentration of half-maximal effect; % of control where 0% means no effect; nearly all actives have a fitted effect of over 65% in size
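Luciferase luminescence (Steady-Glo, 30 min at room temperature) served as the read-out of ARE activation in AREc32 cells treated with compounds for 24 hr at 37 deg C.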
Active calls of the source: *; [ ] = remark or other dose. Unless noted, calls come from the whole dose curve; as a rule, active = well fitted curve in the direction sought with a large enough effect; inconclusive = small, poorly fitted or top-dose-only effect, or another doubt; inactive = no such curve, though single readings can be large; an effect the other way counts as inactive or inconclusive.

How did O=C(Nc1ccccn1)Nc1ccccc1[N+](=O)[O-] do in these assays?
A549 viability: -0.3%; IL2 activator: -0.3; Nrf2 inh: 20.9%; BRCA1 expr up: -18.4%; p53 reactivation: 21.2%; Nrf2 activator: 3.98µM*

Results for Cc1ccc2[nH]c(C(=O)Nc3ccccc3)cc2c1 ?
A549 viability: -2.2%; Nrf2 inh: inconclusive; Nrf2 activator: -0.1%

What do the screens show for `COc1cc(CNc2ncnc3c2[nH]c2ccc(C)cc23)cc(OC)c1`?
A549 viability: -20.0%; IL2 activator: 1.7; Nrf2 inh: 14.6µM*; BRCA1 expr up: -38.2%; p53 reactivation: -6.4%; Nrf2 activator: 6.8%

Results for Cc1nc(N2CCN(Cc3ccc4c(c3)OCO4)CC2)nc2c1C(=O)CC(c1ccco1)C2 (centres undefined) ?
A549 viability: -12.3%; IL2 activator: -1.4; Nrf2 inh: 11.6µM*; BRCA1 expr up: 1.3%; p53 reactivation: 0.0%; Nrf2 activator: 2.6%

How did COc1ccc(CCn2c3c(c(=O)[nH]c2=S)CN(C)CN3)cc1OC do in these assays?
A549 viability: 7.7%; Nrf2 inh: -12.7%; BRCA1 expr up: 10.8%

How did CSc1cc2c(s1)c1cnn(Cc3ccccc3F)c(=O)c1n2C do in these assays?
A549 viability: -3.2%; Nrf2 inh: -16.4%

What do the screens show for `CC1CCN(S(=O)(=O)c2ccc(NC(=O)C3CCN(C(=O)c4ccco4)CC3)cc2)CC1`?
A549 viability: 1.9%; IL2 activator: -0.4; Nrf2 inh: 13µM*; BRCA1 expr up: -41.1%; p53 reactivation: -3.0%; Nrf2 activator: 4.4%

What do the screens show for `CC1CCCN(C(=S)NCCc2ccccc2)C1` (centres undefined)?
A549 viability: -7.6%; IL2 activator: -2.1; Nrf2 inh: 11.9%; BRCA1 expr up: 10µM*; p53 reactivation: 11.1%; Nrf2 activator: 1.3%

What do the screens show for `Cc1cc(C)cc(NC(=O)CN2C(=O)c3ccccc3Sc3ccc(C(=O)N4CCCC4)cc32)c1`?
A549 viability: -17.3%; Nrf2 activator: 12.4%

What do the screens show for `CCC(=O)NCCc1nc2cc(NC(=O)c3cccs3)ccc2n1C`?
A549 viability: -7.6%; IL2 activator: 0.2; Nrf2 inh: inconclusive; BRCA1 expr up: 73.0%; p53 reactivation: inconclusive; Nrf2 activator: 0.7%

What do the screens show for `CN1CCN(C(=O)c2ccc(COc3ccc(C(C)(C)C)cc3)o2)CC1`?
A549 viability: -2.4%; IL2 activator: -0.6; Nrf2 inh: inconclusive; BRCA1 expr up: 3.55µM*; p53 reactivation: 10.6%; Nrf2 activator: 7.3%

What do the screens show for `CCN1/C(=C/c2ccc3ccccc3[n+]2CC)C=Cc2ccccc21`?
A549 viability: 9.2µM*; IL2 activator: 7.1; Nrf2 inh: 2.91µM*; BRCA1 expr up: -98.9%; p53 reactivation: -1.7%; Nrf2 activator: -1.7%

Results for Cc1ccc(N2CC(NC(=O)C(=O)c3c[nH]c4ccccc34)CC2=O)cc1 (centres undefined) ?
A549 viability: 13.5%; Nrf2 activator: 5.3%

What do the screens show for `O=C(CC(Nc1ccc(Cl)cc1Cl)C(=O)O)c1ccccc1` (centres undefined)?
A549 viability: -2.9%; IL2 activator: -0.2; Nrf2 inh: 3.9%; BRCA1 expr up: -14.1%; p53 reactivation: 21.7%; Nrf2 activator: inconclusive

How did O=[N+]([O-])c1cccnc1N1CCC(c2cc(-c3cccc(C(F)(F)F)c3)n[nH]2)CC1 do in these assays?
A549 viability: inconclusive; IL2 activator: -0.2; Nrf2 inh: 20.6µM*; BRCA1 expr up: -51.9%; p53 reactivation: -12.7%; Nrf2 activator: -0.7%

What do the screens show for `COc1ccccc1Cc1c(-c2ccco2)nc2cc(C)c(Br)c(C)n12`?
IL2 activator: -1.2; BRCA1 expr up: 4.5%; Nrf2 activator: 11.2µM*

Results for O=C(c1ccc2c(=O)n3c(nc2c1)CCCCC3)N1CCN(c2ccc([N+](=O)[O-])cc2)CC1 ?
A549 viability: inconclusive; IL2 activator: -5.2; Nrf2 inh: 23.1µM*; BRCA1 expr up: -2.8%; p53 reactivation: 2.9%; Nrf2 activator: -0.3%

Results for CCOC(=O)C1(Cc2ccccc2Cl)CCN(C(=O)CN2CCOC2=O)CC1 ?
A549 viability: -0.9%; IL2 activator: -2.1; Nrf2 inh: inconclusive; BRCA1 expr up: 12.6µM*; p53 reactivation: 6.3%; Nrf2 activator: -0.4%[9.22 µM]

How did CCc1ccc2nc(N(CCCN(C)C)C(=O)c3ccc(C(=O)c4ccccc4)cc3)sc2c1 do in these assays?
A549 viability: inconclusive; IL2 activator: -3.6; Nrf2 inh: 13µM*; BRCA1 expr up: 28.6%; p53 reactivation: 0.9%; Nrf2 activator: -3.1%

Results for COC(=O)C1=C[C@@H](C(=O)OC)C2C3=C(C(=O)[C@@]2(C)NC(=O)c2ccccc2)[C@H](c2ccccc2)[C@@H]2C(=O)N(c4ccccc4)C(=O)[C@@H]2[C@@H]3C1 (some centres undefined) ?
A549 viability: 1.4%; Nrf2 inh: 22.2%

Results for Cc1nnc(N2CCN(C(=O)NC(C)C)CC2)c2nn(-c3ccccc3)c(C)c12 ?
A549 viability: -0.9%; Nrf2 inh: -1.0%; Nrf2 activator: -0.6%

What do the screens show for `COc1ccc(OC)c(N(CCN2C(=O)c3ccccc3C2=O)C(=O)CCl)c1`?
IL2 activator: -3.0; BRCA1 expr up: -16.8%; Nrf2 activator: 12.6µM*

How did O=C(NCc1cccs1)c1cc2c(s1)CCCC2 do in these assays?
A549 viability: -10.3%; IL2 activator: 3.6; Nrf2 inh: 0.6%; BRCA1 expr up: 12.6µM*; p53 reactivation: inconclusive; Nrf2 activator: 0.2%

Results for C=CCNC(=O)CCc1nnc(C2(c3ccc(Cl)cc3)CCC2)o1 ?
A549 viability: 3.9%; IL2 activator: -0.3; Nrf2 inh: inconclusive; BRCA1 expr up: 12.6µM*; p53 reactivation: inconclusive; Nrf2 activator: 9.6%
